In all, about 33,000 sequences were measured (“E-score (-0.5 to 0.5)”: median about -0.04, highest 2% from about 0.36 on). This is one part of a sample in which the highest values are shown more often than they occur.
Each sequence was assayed against T1, Hmlalpha2 (UniProt P0CY09) (assay: PBM E-score (8-mer binding enrichment) (E-score (-0.5 to 0.5)); higher = stronger / more preferred TF binding). Conditions: protein concentration: 200 nM; construct: GST-full length.
T1 sequence: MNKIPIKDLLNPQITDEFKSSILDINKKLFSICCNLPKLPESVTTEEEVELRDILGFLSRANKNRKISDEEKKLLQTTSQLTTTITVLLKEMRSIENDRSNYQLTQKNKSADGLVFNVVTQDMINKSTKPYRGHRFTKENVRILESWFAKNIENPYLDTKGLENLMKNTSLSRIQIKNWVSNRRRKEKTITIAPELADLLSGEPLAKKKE
Procedure: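 Universal 'all 10-mer' protein binding microarrays (Agilent AMADID 015681) probed with GST-tagged S. cerevisiae TFs (full-length or DBD) made by in vitro transcription/translation (PURExpress), about 100-200 nM. Bound TF was detected with fluorescent anti-GST. Each ungapped 8-mer (which stands for itself and its reverse complement) is scored by the PBM enrichment score (E-score), a modified Wilcoxon-Mann-Whitney statistic from -0.5 to +0.5, computed with the Universal PBM Analysis Suite. Scale: above 0.35 generally sequence-specific binding.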

| Sequence | PBM E-score |
| --- | --- |
| ATGAGCAC | -0.067 |
| AACACGCC | 0.359 |
| AACACGAG | 0.377 |
| AAGATGTA | 0.268 |
| GTACACTA | 0.135 |
| ATGTTGAC | 0.356 |
| ACGCGCGT | 0.343 |
| AGTGTTTA | 0.299 |
| CACATAGA | 0.0951 |
| GCTTGTAC | 0.243 |
| GAGATAAA | 0.0648 |
| GCTTAGAA | -0.00669 |
| ATGTGTAG | 0.349 |
| TCAATACA | 0.372 |
| GTTGAGCA | 0.111 |
| CCGTGTCG | 0.233 |
| ACATGACT | 0.307 |
| AATTTTAC | 0.347 |
| TATACAAA | 0.265 |
| GCTAAGGA | -0.195 |
| GTTACGTA | 0.293 |
| GCAAAACA | 0.135 |
| GCTCCAGA | -0.207 |
| AGGCCCGC | -0.162 |
| AGTGTTGC | 0.169 |
| CACATAAC | 0.242 |

| Sequence | PBM E-score |
| --- | --- |
| CCGAATGC | -0.125 |
| CATGTATA | 0.466 |
| AGTATGTA | 0.394 |
| GAATGTTA | 0.287 |
| TTACATAA | 0.474 |
| GTTGTGGA | 0.0527 |
| AATACACC | 0.307 |
| CGTAAAAA | 0.345 |
| CTGTGTAC | 0.35 |
| CCCACCAC | -0.191 |
| CGTAACAA | 0.228 |
| ATGAGGAA | 0.0377 |
| CGCATAGC | -0.0965 |
| CACATGCC | 0.209 |
| GATGAAGC | -0.157 |
| CGTTTGAC | 0.0383 |
| TACGCGGA | 0.312 |
| AGTCTGCC | -0.184 |
| AAGGGCTC | -0.21 |
| AGCGTTGG | -0.0565 |
| CGGTCCCC | -0.347 |
| GCTGTGAA | 0.0585 |
| ATTGAGCA | 0.0182 |
| CGGTAATA | -0.00682 |
| CATGTTTA | 0.437 |
| ACGTTAAT | 0.304 |

| Sequence | PBM E-score |
| --- | --- |
| AAGAGGGA | -0.246 |
| GACATAGA | 0.145 |
| AGTGTTAA | 0.374 |
| ACAATTAA | 0.214 |
| GTACACAC | 0.357 |
| AGCATGAG | 0.0355 |
| AGTGTTAC | 0.221 |
| TTAAACAA | 0.274 |
| GCGTGTCC | 0.142 |
| ACAACCAT | 0.278 |
| ATACGGTC | -0.0524 |
| AAGACACA | 0.183 |
| ATTACGTC | 0.321 |
| ACCCTAAA | -0.212 |
| CTGGCGAA | -0.103 |
| ATACATCA | 0.334 |
| TAATAACA | 0.387 |
| ATGTAATG | 0.479 |
| GAAGGCCA | -0.38 |
| ACCTACTA | 0.081 |
| CGCGTAGA | 0.359 |
| CCTACACA | 0.266 |
| TTCTTCAA | 0.0864 |
| GCATGGTA | 0.189 |
| AGCGTGTG | 0.249 |
| GAGTAATA | 0.286 |

| Sequence | PBM E-score |
| --- | --- |
| CCATCGCC | -0.261 |
| TAGGTGGA | -0.0803 |
| TAATATTA | 0.379 |
| GACACAAA | 0.14 |
| CTACATAG | 0.406 |
| AAAAAGAT | -0.00444 |
| ACATGGTG | 0.414 |
| CACAACAC | 0.306 |
| CCTGTGTC | 0.0583 |
| CCCCCGTA | -0.247 |
| CAGCGACG | -0.0401 |
| GTGAAATA | 0.185 |
| AAATACAA | 0.347 |
| AGTAGTGC | -0.153 |
| AACACAAC | 0.409 |
| CCCAATGC | -0.198 |
| GCTTTACC | 0.21 |
| CCACACGG | -0.0191 |
| CCTGTAGA | 0.0876 |
| GAATAATA | 0.168 |
| ATTACATC | 0.445 |
| ACATACAC | 0.404 |
| CTATGTGA | 0.172 |
| AGGATATG | -0.0728 |
| ATGTGTAC | 0.372 |
| CTGGATCC | -0.25 |

| Sequence | PBM E-score |
| --- | --- |
| CCGTAATA | 0.159 |
| AATGTAAT | 0.461 |
| GTACATAC | 0.362 |
| CGGTGGTA | -0.0335 |
| CTGCCAGC | -0.238 |
| CTAACAAG | 0.175 |
| ATATCACC | 0.0884 |
| GAGTTAAC | 0.234 |
| AGCTGCAA | -0.227 |
| ATATATAC | 0.345 |
| ACGTAACA | 0.385 |
| AGTAAACA | 0.337 |
| TCCTCGCA | -0.204 |
| GTAATTAC | 0.452 |
| AGCATCCC | -0.348 |
| ATTGTACG | 0.123 |
| GCGCAACC | -0.228 |
| CACGGCTC | -0.0568 |
| GAATAACA | 0.39 |
| ATACGTAG | 0.257 |
| CCTTGTAG | 0.195 |
| AGATGTAC | 0.121 |
| CTGGAAAG | -0.217 |
| GTTTAACA | 0.41 |
| CACGCGTC | 0.174 |
| ATACGTAT | 0.308 |

| Sequence | PBM E-score |
| --- | --- |
| GTGTGTCA | 0.307 |
| CGCATGGA | -0.0665 |
| CTGTAAGA | 0.0715 |
| AAATTTAG | 0.0397 |
| ACACGCGT | 0.43 |
| ACACGGTA | 0.366 |
| CTCGAACA | 0.112 |
| CAGGAGCC | -0.225 |
| CCTTGTTC | -0.0497 |
| GTGGCCCA | -0.191 |
| AGACGATC | -0.29 |
| GTTACATA | 0.421 |
| CCCAATCA | -0.113 |
| AGTACACA | 0.387 |
| AGCTTGTC | 0.133 |
| CTGTTTTA | 0.0458 |
| CTCGTGGA | -0.107 |
| ATACACCG | 0.145 |
| CGTGTAGA | 0.482 |
| CCATGACA | 0.0453 |
| CCGGTGCA | -0.247 |
| GATGTGCA | -0.091 |
| GCACGGAC | -0.0335 |
| AGTAGTCA | -0.00856 |
| GCTATGTA | 0.426 |
| TAAACATA | 0.416 |

| Sequence | PBM E-score |
| --- | --- |
| CTATTGCA | 0.117 |
| ATGGTGAA | -0.0612 |
| ATTTACCC | 0.0345 |
| AAACGTGA | 0.168 |
| GATGGACA | -0.0833 |
| CAACATAA | 0.359 |
| CACCGCTA | -0.0146 |
| CGCATTAG | -0.105 |
| ACGTAAAT | 0.376 |
| AGCCCTGA | -0.0785 |
| CCGCGTAG | 0.294 |
| AAGTTGCA | 0.109 |
| CCCGTGTA | 0.451 |
| TTTCGAAA | 0.0465 |
| CAATGTAA | 0.435 |
| CCGATCAA | -0.0314 |
| TGTATACA | 0.428 |
| GAGGTCAA | -0.0488 |
| AGTATGCG | 0.0952 |
| ACCAGCAC | -0.0704 |
| GATACATA | 0.32 |
| ATCCAGCA | -0.0498 |
| CACATGAG | 0.0365 |
| GTGTTTAA | 0.351 |
| ACGTGTCA | 0.392 |
| AAAGCGAA | -0.132 |

| Sequence | PBM E-score |
| --- | --- |
| CCTGTAAG | -0.00273 |
| CCAACACG | 0.375 |
| CTTCTAGC | -0.197 |
| CCGTTCCG | -0.225 |
| GCGCGTAA | 0.416 |
| ACAATTAT | 0.214 |
| ACATACAA | 0.325 |
| ACGTGTCG | 0.308 |
| TATGTAGA | 0.424 |
| CATACCCG | -0.117 |
| CATACACA | 0.336 |
| GGTAAGCA | -0.0728 |
| CACGCCCC | 0.0158 |
| ACGTACAG | 0.0878 |
| ATCTACAT | 0.452 |
| AGTTTGCG | -0.0236 |
| CCCTCGCG | -0.199 |
| GCAGTTGA | -0.157 |
| TATTAACA | 0.428 |
| CAAGATGA | -0.0169 |
| ACACATGG | 0.21 |
| GCCAAGAC | -0.161 |
| ATAATACA | 0.38 |
| AATAACAT | 0.412 |
| ACATGTCA | 0.402 |
| GGACATAA | 0.05 |

| Sequence | PBM E-score |
| --- | --- |
| AACACGTC | 0.377 |
| GCAGTGTA | 0.292 |
| CAGACACA | 0.035 |
| CCTCTCCG | -0.305 |
| AGTGTAGA | 0.171 |
| CACATGGA | 0.197 |
| GCGCGTAC | 0.225 |
| CGTTAACA | 0.34 |
| ACATGACA | 0.412 |
| GGCCATGA | -0.217 |
| GTGTAAGA | 0.401 |
| GAGTAAAA | 0.237 |
| AATGTGTA | 0.371 |
| AACTACAT | 0.392 |
| CCTTGGGC | -0.362 |
| ACGTGTGA | 0.229 |
| CTAAACAC | 0.296 |
| ACACGAGA | 0.291 |
| GCAACATA | 0.219 |
| ATTAAAAA | 0.249 |
| AAGTAATG | 0.196 |

— the supplement of paper PMC3334620
